D1 agonist – Allosteric Agonists of the Human D1 Dopamine Receptor: qHTS; D(1A) dopamine receptor (Homo sapiens), P21728; HEK293 T-REx D1 cells, calcium flux, agonist mode; activation, % at 2 µM; 360,000 compounds, 1% hits; AID 504660, 2011
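Tetracycline-induced HEK293 TREx D1 cells, force-coupled to calcium signalling, were dye-loaded with a no-wash calcium kit. Compound was pin-added after a 10 s baseline. Fluorescence was read kinetically at 1 cycle/s for 180 s, with calcium rises flagged as agonism.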
TRHR PAM – qHTS for Small Molecule Agonists and Allosteric Enhancers of Human TRH Receptor: Primary Screen for Enhancers; TRHR cells, fluo-8 calcium fluorescence, EC20 TRH enhancement; enhancement, % at 2 µM; 360,000 compounds, 0.66% hits; in the data active means enhancement above about 30%
Target sequence (P34981 whole entry, looked up): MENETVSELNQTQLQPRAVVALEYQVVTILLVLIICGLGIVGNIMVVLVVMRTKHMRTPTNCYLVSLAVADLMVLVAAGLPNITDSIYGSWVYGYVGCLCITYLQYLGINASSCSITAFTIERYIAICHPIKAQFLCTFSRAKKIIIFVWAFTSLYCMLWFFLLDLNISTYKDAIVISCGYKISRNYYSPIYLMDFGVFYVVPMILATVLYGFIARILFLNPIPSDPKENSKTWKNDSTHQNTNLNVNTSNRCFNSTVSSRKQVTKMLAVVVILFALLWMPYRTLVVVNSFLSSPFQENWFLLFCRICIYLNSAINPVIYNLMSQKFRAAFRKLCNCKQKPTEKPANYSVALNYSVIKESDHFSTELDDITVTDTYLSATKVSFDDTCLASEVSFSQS
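Enhancer read-out: after compound pinning and an initial kinetic agonist-mode read, an EC20 of TRH (10 nM final) was injected and fluo-8 calcium signal (Ex 480/Em 530) followed at 1 s/cycle for 100 cycles in TRHR-expressing cells.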
D1 antagonist – Antagonist of Human D 1 Dopamine Receptor: qHTS; D(1A) dopamine receptor (Homo sapiens), P21728; HEK293 TREx D1 cells, calcium flux, dopamine EC80; stronger effect = lower value; activity change, negative = inhibition, % at 10 µM; 360,000 compounds, 3.2% hits; AID 504652, 2011; in the data active means activity change below about -30%
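Cells carrying a force-coupled, tetracycline-inducible human D1 receptor report calcium flux. Each well gets a 10 s baseline, compound with 180 s monitoring, then an EC80 dopamine stimulus with a second 180 s kinetic read.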
TRHR ag – qHTS for Small Molecule Agonists and Allosteric Enhancers of Human TRH Receptor: Primary Screen for Agonists; TRHR cells, calcium flux fluo-8, FDSS agonist mode; activation, % at 2 µM; 360,000 compounds, 0.18% hits; AID 493084, 2011
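Steps: seed TRHR cells overnight; add fluo-8 no-wash Ca dye, RT 30 min–1.5 h; record 10 s baseline; pin-transfer compounds; monitor fluorescence 1 cycle/s for the agonist window. Calcium increases flag candidate agonists.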
D1 PAM – Potentiators of Human D1 Dopamine Receptor: qHTS; AID 504651, 2011; 360,000 compounds, 0.036% hits; potentiation, % at 10 µM; D(1A) dopamine receptor (Homo sapiens), P21728; HEK293 TREx D1 cells, calcium flux, dopamine EC20 potentiation; in the data active means potentiation above about 30%
Large screens that a line does not name were inactive; ! = not confirmed by another sample. In the library only some 4.6% were active in any assay of this set; here they are far more common. Unless noted, no stated cut-off is given here; in the data, active means activation above about 30%; inactive means the rest.

N#Cc1c(SCc2ccccc2)sc(C(=O)c2ccccc2)c1N	D1 antagonist -49.1
CCc1c(C)sc(NC(=O)c2cc(C3CC3)on2)c1C#N	D1 antagonist -37
CCOC(=O)c1ccc(CN(Cc2ccc(C)cc2)S(=O)(=O)c2ccc(NC(C)=O)cc2)cc1	none
Nc1c(C(=O)Nc2ccc(Cl)c(C(=O)O)c2)sc2nc3c(cc12)CCCC3	D1 antagonist -62
COc1ccc(-n2c(SCC(=O)Nc3cccc(C)c3C)nc3c([nH]c4ccccc43)c2=O)cc1	none
O=C(CSc1nnnn1-c1cccc2ccccc12)Nc1ccc(C(=O)O)cc1	none
CC(=O)c1ccc(C(=O)Nc2sc3c(c2C(N)=O)CCN(Cc2ccccc2)C3)cc1	D1 agonist 63
CCC(C)(C)n1nnnc1C(c1cc2ccc(OC)cc2[nH]c1=O)N1CCc2ccccc2C1 (stereo not drawn)	none
CC1(C)C=C(c2ccc(C=O)s2)CC(C)(C)N1	none
Cc1ccc(C(C)NC(=S)NCc2ccc(F)cc2)c(C)c1 (stereo not drawn)	D1 agonist 51
O=C(COC(=O)c1cccc(O)c1)NC(=O)Cc1ccccc1	D1 agonist 33
Cc1c(C)n(Cc2ccc(Cl)cc2)c2ccc(C(=O)NCCN3CCOCC3)cc12	D1 antagonist -38
O=c1c2cnn(-c3ccc(Cl)cc3)c2ncn1Cc1ccc(Cl)cc1Cl	none
O=C(C1CCCO1)N1CCN(S(=O)(=O)c2ccc(Cl)cc2)CC1 (stereo not drawn)	D1 antagonist -47
NC(=O)c1cc2ccc(O)cc2oc1=NCc1ccccc1	D1 agonist 150
O=C(Nc1ccccc1C(F)(F)F)NC1CCCCC1	none
COc1cccc(-c2nc3c(c(=O)[nH]c(=O)n3Cc3ccccc3)n2CCO)c1OC(F)F	D1 antagonist -43.2
COC(=O)c1nc2ccc(C)cn2c1F	D1 antagonist -58
Clc1cccc(-n2ncc3c(Nc4ccc5c(c4)OCCO5)ncnc32)c1	none
Nc1nonc1-n1nnc(C(=O)N/N=C/c2ccccc2)c1CSc1ccc(Cl)cc1	D1 antagonist -46
Fc1cccc(NC(=S)NC2CCCCCCC2)c1	none
O=C(NCC1CCCO1)c1cccc(Oc2ccccc2)c1 (stereo not drawn)	none
CC1=C(C(=O)OCc2ccc(C)cc2)C(c2ccccc2C(F)(F)F)CC(=O)N1 (stereo not drawn)	none
COc1cc(/C=N/N=C2\CC3CCC2(C)C3(C)C)ccc1O (stereo not drawn)	D1 antagonist -60
O=S(=O)(c1ccc(SCc2ccccc2F)nc1)N1CCCC1	D1 antagonist -34 (no result: D1 PAM)
COc1ccc(-n2c(SCC(=O)Nc3nnc(C)s3)nc3c([nH]c4ccccc43)c2=O)cc1	none
Cc1ccccc1C(=O)NNc1ncnc2c1cnn2-c1cccc(Cl)c1	none
Cc1ccc(C)c(N2CCN(C(=O)NCc3noc4ccc(C)cc34)CC2)c1	none
COC(=O)N1CCCc2cc(S(=O)(=O)NCc3ccccc3)ccc21	none
COc1ccc(CNC(=O)Cn2ccc3cc(S(=O)(=O)N4CCCCCC4)ccc32)cc1OC	none
Cc1ccc(OCCNC(=O)c2cccc(Oc3ccc(C(F)(F)F)cc3[N+](=O)[O-])c2)cc1	D1 agonist 44
CCOC(=O)CN1C(=O)C(=O)N(Cc2c(Cl)cccc2Cl)C1=O	none
COCc1nc2ccccc2n1Cc1ccc(C(C)(C)C)cc1	none
CSc1ccc(CCNc2ncnc3onc(C)c23)cc1	D1 agonist 35, D1 antagonist -50
O=C1N/C(=N\S(=O)(=O)Cc2ccccc2)S/C1=C/c1cc([N+](=O)[O-])ccc1O	D1 agonist 267, TRHR PAM 49, TRHR ag 102
CCC(=O)N1CCN(c2ccc(NC(=O)c3ccc([N+](=O)[O-])o3)cc2)CC1	none
Cc1cc(O)c(C(=O)c2cnc3c(c2)COc2ccccc2-3)cc1Cl	TRHR PAM 35
COc1cccc(NC(=O)CCc2nnc3n(CC(C)C)c(=O)c4ccccc4n23)c1	none
CC1(C(=O)Nc2cccc3ccccc23)CC1(Br)Br (stereo not drawn)	D1 antagonist -31
COc1ccc(CNC(=O)COC(=O)c2n[nH]c3ccccc23)cc1	none
COc1ccccc1NC(=S)NC(=O)Cc1ccc(Cl)cc1	D1 agonist 57, D1 antagonist -43
O=C(NCCCN1CCOCC1)c1ccc(/C=C2\Oc3ccccc3N(Cc3ccccc3F)C2=O)cc1	none
CCN(CC(=O)NCc1cccs1)C(=O)/C=C/c1ccc(OC)cc1OC	none
CC(CNC(=O)c1ccc(CSc2nc3ccncc3n2Cc2cccc(F)c2)cc1)c1ccccc1 (stereo not drawn)	none
CCOC(=O)c1ccc(NC(=O)C(C)NS(=O)(=O)c2ccc(OC)cc2)cc1 (stereo not drawn)	none
Cc1ccc2cc(COC(=O)c3cccc([N+](=O)[O-])c3)c(=O)[nH]c2c1	D1 antagonist -33.7
CCOC(=O)C1CCN(C(=O)c2cc(S(=O)(=O)N3CCOCC3)ccc2C)CC1	TRHR PAM 31
CC(=Nc1ccc(Br)cc1)c1sc2ccccc2c1O	D1 agonist 62.3
CC(C)c1ccc(NC(=O)CN2C(=O)c3cccc4cccc2c34)cc1	none
CN(C)S(=O)(=O)n1cc(/C=C(\NC(=O)c2ccccc2F)C(=O)NCCCn2ccnc2)c2ccccc21	D1 antagonist -38!
CC(C)Oc1ccc(CNC(=O)CCCn2c(=O)c3cccn3c3ccccc32)cc1	none
CCOC(=O)c1ccc2c(c1)sc1nc(-c3ccc(OCC)cc3)cn12	none
O=C1Nc2cc(C(=O)N3CCOCC3)ccc2SC1N1CCOCC1 (stereo not drawn)	none
c1ccc2c(c1)nc(NCc1ccc3c(c1)OCO3)n2CCN1CCOCC1	D1 antagonist -30
CNC[C@H](CC1CCCCC1)NC[C@H](Cc1ccccc1)NCCC12CC3CC(CC(C3)C1)C2	D1 agonist 32.5
COc1cc([N+](=O)[O-])ccc1NC(=O)N1CCC2(CC1)Nc1ccccc1-n1cccc12	none
CCOC(=O)N1CCN(c2cc(=O)n(Cc3ccc(F)cc3)c(=O)[nH]2)CC1	D1 antagonist -36.8
O=C1C=C(c2cccc3c2sc2ccccc23)C[C@@H](c2ccc(F)cc2)C1	none (no result: D1 antagonist)
Cc1ccc(-c2noc(-c3ccccc3OCC(=O)Nc3ccccc3[N+](=O)[O-])n2)cc1	none
COc1cc(NC(=O)Cn2c(C)cc(C)c(C#N)c2=O)cc(OC)c1	none
Oc1ccc2c(c1)C1CCCC1(N1CCOCC1)O2 (stereo not drawn)	none
O=C(O)c1cccc(N2C(=O)c3cccc4c(Cl)ccc(c34)C2=O)c1	none
CC1OC(OC2C(OC3C(O[C@H]4CC[C@]5(C)C6C=C[C@]78OC[C@@]9(CC[C@@H](C)[C@H](C)C97)[C@H](O)C[C@@]8(C)[C@]6(C)CC[C@H]5C4(C)C)OC(C)C(O)C3O)OC(CO)C(O)C2O)C(O)C(O)C1O (stereo partly drawn)	D1 agonist 394, TRHR ag 59
C=C(C)CN1C(=O)c2ccccc2C1=O	none (no result: D1 antagonist)
COc1ccccc1CNC(=O)C(CC(C)C)N1Cc2ccccc2C1=O (stereo not drawn)	none

Assay outcomes: PubChem BioAssay, National Center for Advancing Translational Sciences (NCATS)
